Assay [1] is described as follows: UKN5_HCS_SBAD2_cell_viability: Viability Assessment in the University of Konstanz (UKN) Leist Lab Neurite Outgrowth Assay in human iPSC-derived immature Dorsal Root Ganglia Neurons (UKN5) (AID 2284056). The procedure, abridged: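 iPSC-derived immature peripheral neurons (SBAD2) seeded on Matrigel with CHIR99021, SU5402 and DAPT, dosed 1 h later for 24 h. Viability from Hoechst H-33342 and calcein-AM live staining, high-content imaging; bidirectional fit versus DMSO.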

A short description of assay [2]: UKN5_HCS_SBAD2_neurite_outgrowth: University of Konstanz (UKN) Leist Lab Neurite Outgrowth Assay in human iPSC-derived immature Dorsal Root Ganglia Neurons (UKN5) (AID 2284070). As to conditions: actives raise or lower the signal. In a few lines:
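Thaw, seed on Matrigel (100.000 cells/cm2), dose 1 h later; at 23 h live-stain with H-33342 and calcein-AM for 60 min; image at 24 h. Neurite area fitted bidirectionally vs DMSO.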

The nature of assay [3]: UKN2_HCS_IMR90_neural_migration: University of Konstanz (UKN) Leist Lab Neural Crest Cell Migration Assay in human induced IMR90 Pluripotent Stem Cells (UKN2) (AID 2284204). As to conditions: actives raise or lower the signal. The procedure, abridged:
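Using a 96-well stopper format with PLO/laminin/fibronectin coating, neural crest cells from iPSC migrate in cytokine-supplemented N2-S medium; after 24 h, chemicals are applied for a further 24 h, then cells are imaged after dye staining.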

Assay [4] is described as follows: UKN4_HCS_LUHMES_neurite_outgrowth: University of Konstanz (UKN) Leist Lab Neurite Outgrowth Assay in human LUHMES cells (UKN4) (AID 2284206). As to conditions: actives raise or lower the signal. The procedure, abridged: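 Human LUHMES cells were differentiated for two days, replated and treated with chemicals for 24 h. Neurite outgrowth was quantified as calcein-stained neurite area by HCS imaging, fitted bidirectionally relative to DMSO.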

Assay [5] in a line: IUF_NPC1b_proliferation_BrdU_72hr: Leibniz Research Institute for Environmental Medicine (IUF) 72-hour Neural Progenitor Cell Bromodeoxyuridine (BrdU) Proliferation Assay (NPC1b) (AID 2284207). In a few lines:
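Neural progenitor spheres of human fetal origin are treated for three days; BrdU added for the last 16 h is quantified by luminescence ELISA, with DMSO as baseline and EGF/FGF omission as positive control.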

Assay [6] is described as follows: IUF_NPC1_viability_72hr: Viability Assessment at 72 hours in the Leibniz Research Institute for Environmental Medicine (IUF) Neural Progenitor Cell Proliferation Assay (NPC1) (AID 2284209). In a few lines:
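Spheres of primary human neural progenitors were plated singly in proliferation medium and treated for 72 h. Mitochondrial reduction of resazurin was then measured by fluorescence and analysed against DMSO controls.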

The nature of assay [7]: UKN4_HCS_LUHMES_cell_viability: Viability Assessment in the University of Konstanz (UKN) Leist Lab Neurite Outgrowth Assay in human LUHMES cells (UKN4) (AID 2284232). The procedure, abridged:
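Cells switched to differentiation medium at day 0, replated on day 2 in medium lacking cAMP and GDNF, and compound-treated once attached. Live staining began 23.5 h later, imaging followed at 24 h.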

Assay [8] can be described thus: UKN2_HCS_IMR90_cell_viability: Viability Assessment in the University of Konstanz (UKN) Leist Lab Neural Crest Cell Migration Assay in human induced IMR90 Pluripotent Stem Cells (UKN2) (AID 2284233).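 Further: viability of neural crest cells differentiated from IMR90 iPSC measured by calcein-AM fluorescence imaging; cells exposed to compound for 24 h after a 24 h migration phase.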 The procedure, abridged: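 cMINC format, iPSC-derived neural crest (IMR90); 24 h migration (EGF/FGF, N2-S), then 24 h toxicant. Calcein-AM/H-33342 stain 30 min; fluorescence intensity by HCS; DMSO-normalised, bidirectional fitting.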

Assay [9] is described as follows: IUF_NPC2a_radial_glia_migration_120hr: Leibniz Research Institute for Environmental Medicine (IUF) 120-hour Neural Progenitor Cell Migration Assay for Radial Glia Migration (NPC2a) (AID 2284298). In a few lines: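 Human fetal-cortex neural progenitor spheres (0.3 mm) plated on poly-D-lysine/laminin in N2 differentiation medium, exposed 120 h at 37C with half-medium renewal at day 3. Radial glia migration distance (um) measured from Hoechst-stained nuclei images; DMSO baseline.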

Assay [10] in a line: IUF_NPC2a_radial_glia_migration_72hr: Leibniz Research Institute for Environmental Medicine (IUF) 72-hour Neural Progenitor Cell Migration Assay for Radial Glia Migration (NPC2a) (AID 2284299). The procedure, abridged:
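Single 0.3 mm neurospheres were plated per well in N2 differentiation medium and exposed from the start of differentiation. After 72 hours, brightfield images were taken and radial glia migration from the sphere core edge was measured manually in four directions, averaged per well.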

Assay [11] can be described thus: IUF_NPC2b_neuronal_migration_120hr: Leibniz Research Institute for Environmental Medicine (IUF) 120-hour Neural Progenitor Cell Migration Assay for Neuron Migration (NPC2b) (AID 2284300). In a few lines:
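0.3 mm hNPC spheres on poly-D-lysine/laminin in N2 differentiation medium exposed 120 h, half-medium refresh day 3; 7 concentrations, DMSO max 0.1%. Neuron (TUBB3) distance from sphere core by ICC imaging, normalised to radial glia migration.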

Assay [12] is described as follows: IUF_NPC3_neuronal_differentiation_120hr: Leibniz Research Institute for Environmental Medicine (IUF) 120-hour Neuronal Differentiation Assay (NPC3) (AID 2284301). In a few lines: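 Neuronal differentiation of primary human neural progenitors measured by high-content imaging: percent TUBB3+ of Hoechst+ nuclei within migrated area at 120 h, seven-point serial dilution plus solvent control, gain or loss relative to DMSO.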

Assay [13] is described as follows: IUF_NPC4_neurite_length_120hr: Leibniz Research Institute for Environmental Medicine (IUF) 120-hour Neuronal Morphology Assay for Neurite Length (NPC4) (AID 2284302). In a few lines: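 Neurons from differentiating human fetal neural progenitor spheres are scored for average neurite length after five days of compound exposure. Fitting uses DMSO as negative control.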

A short description of assay [14]: IUF_NPC5_oligodendrocyte_differentiation_120hr: Leibniz Research Institute for Environmental Medicine (IUF) 120-hour Oligodendrocyte Differentiation Assay (NPC5) (AID 2284304; active means hit-call score of the fitted dose curve at least 0.9, where 1 is the maximum;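 further: primary human fetal neural progenitor spheres plated to migrate and differentiate; share of O4-positive cells among Hoechst nuclei found by CNN image analysis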). In a few lines: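 Human fetal neural progenitor spheres (0.3 mm) plated on poly-D-lysine/laminin in N2 differentiation medium and exposed for 120 h at 7 concentrations, with half-medium renewal at day 3. O4-positive cells identified by CNN, expressed as percent of Hoechst nuclei.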

A short description of assay [15]: IUF_NPC4_neurite_area_120hr: Leibniz Research Institute for Environmental Medicine (IUF) 120-hour Neuronal Morphology Assay for Neurite Area (NPC4) (AID 2284305; active means hit-call score of the fitted dose curve at least 0.9, where 1 is the maximum). In a few lines: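 Endpoint at 120 h: automated imaging of TUBB3/Hoechst-stained differentiating human neural progenitor spheres, neurite area per neuron from skeletonization. DMSO solvent control, not above 0.1%, set the baseline; medium was half-replaced on day 3.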

Assay [16] in a line: IUF_NPC2-5_cell_number_120hr: Cell Number Assessment at 120 hours in the Leibniz Research Institute for Environmental Medicine (IUF) Neural Progenitor Cell Migration and Differentiation Assay (NPC2-5) (AID 2284308).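 Further: count of Hoechst-stained nuclei in migration zone around plated human neural progenitor spheres.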 In a few lines: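 Human fetal neural progenitor spheres (0.3 mm) plated on poly-D-lysine/laminin in N2 differentiation medium, exposed five days across 7 concentrations with half-medium refresh at day 3. Hoechst-positive nuclei counted in migration area at 120 h, relative to DMSO.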

A short description of assay [17]: IUF_NPC2-5_viability_120hr: Viability Assessment at 120 hours in the Leibniz Research Institute for Environmental Medicine (IUF) Neural Progenitor Cell Migration and Differentiation Assay (NPC2-5) (AID 2284312). The procedure, abridged:
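Human fetal (GW 16-19) neural progenitor spheres of 0.3 mm were plated on poly-D-lysine/laminin in N2 differentiation medium and exposed from day 0 for 120 h, with half-medium refresh at day 3. Viability was read as alamar blue resazurin-to-resorufin fluorescence against DMSO.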

Molecules are shown by their SMILES. Results filed as inconclusive are left out. Calls of active or inactive are those of the source. How the source made its calls, unless noted: active means hit-call score of the fitted dose curve at least 0.9, where 1 is the maximum; inactive means score below 0.9.

In general, AC50 refers to the concentration giving half of the maximal activity seen. As to `CC(=O)OC/N=[N+](\C)[O-]`, the outcome in assay [1], in [3], in assay [7], in [8], in assay [9] and in assay [10] was inactive. Besides, the outcome in assay [11], in assay [12], in assay [13], in assay [14], in assay [15] and in assay [16] was inactive. Further, the compound was classed as inactive in assay [17]. Also, the AC50 is 613 µM (active) in [2], 721 µM (active) in [4], 371 µM (active) in assay [5] and 1150 µM (active) in assay [6].

For the origin of these results see PubChem BioAssay (EPA / NIEHS).
